# Assay results taken from ChEMBL document CHEMBL4513141, “CO-ADD screening of NIH (USA) - Clinical Collection” (2021).
# Potency and affinity values are given separately.
# Tested on: Escherichia coli
# Conditions: Concentration 20 uM; ASSAY_TEST Inhibition of Bacterial Growth; detection method Absorption (OD600); MEDIA CAMHB; plate type 384well; NBS; CORNING #3640; time 18 hr
row,Compound,Inhibition [%]
1,CNCC[C@H](Oc1cccc2ccccc12)c1cccs1.Cl [DULOXETINE HYDROCHLORIDE],4.45
2,COC(=O)C1=C(C)NC(C)=C(C(=O)OC(C)C)C1c1cccc2nonc12 (centres undefined) [ISRADIPINE],-0.09
3,Nc1ccn([C@H]2CC[C@@H](CO)O2)c(=O)n1 [ZALCITABINE],-9.44
4,OCCN(CCO)c1nc(N2CCCCC2)c2nc(N(CCO)CCO)nc(N3CCCCC3)c2n1 [DIPYRIDAMOLE],7.34
5,CCN(CC)CC(=O)Nc1c(C)cccc1C [LIDOCAINE],-3.44
6,CN(C)CCCN1c2ccccc2CCc2ccccc21.Cl [IMIPRAMINE HYDROCHLORIDE],-1.44
7,COc1ccnc(C[S+]([O-])c2nc3cc(OC(F)F)ccc3[n-]2)c1OC.O.[Na+] (centres undefined) [PANTOPRAZOLE SODIUM],1.53
8,CC(=O)C1(O)CCC2C3CC(C)C4=CC(=O)C=CC4(C)C3(F)C(O)CC21C (centres undefined),2.15
9,N[C@@H]1CONC1=O [CYCLOSERINE],1.47
10,COc1ccc2cc(CCC(C)=O)ccc2c1 [NABUMETONE],3.66
11,CCOC(=O)[C@@H](CCc1ccccc1)N[C@@H](C)C(=O)N1CCC[C@H]1C(=O)O.O=C(O)/C=C\C(=O)O,-3.24
12,CC[C@]1(O)C[C@@H]2CN(CCc3c([nH]c4ccccc34)[C@@](C(=O)OC)(c3cc4c(cc3OC)N(C)[C@H]3[C@@](O)(C(N)=O)[C@H](O)[C@]5(CC)C=CCN6CC[C@]43[C@@H]65)C2)C1.O=S(=O)(O)O [VINDESINE SULFATE],3.57
13,CCOC(=O)[C@H](CCc1ccccc1)N[C@@H](C)C(=O)N1[C@H](C(=O)O)C[C@@H]2CCC[C@@H]21,1.83
14,NC(=O)N1c2ccccc2CC(=O)c2ccccc21 [OXCARBAZEPINE],-1.4
15,Cc1cccc(CCN2CCC(C(=O)c3ccc(NS(C)(=O)=O)cc3)CC2)n1.Cl.Cl,-5.54
16,C/C=C1/[C@H]2C=C(C)C[C@]1(N)c1ccc(O)nc1C2,-0.02
17,CC(=O)[C@@]1(O)CC[C@H]2[C@@H]3C[C@H](C)C4=CC(=O)CC[C@]4(C)[C@H]3CC[C@@]21C,-5.84
18,O=c1c(O[C@@H]2O[C@H](CO)[C@H](O)[C@H](O)[C@H]2O)c(-c2ccc(O)c(O)c2)oc2cc(O)cc(O)c12 [HYPEROSIDE],3.89
19,Cn1nnc2c(C(N)=O)ncn2c1=O [TEMOZOLOMIDE],6.63
20,C[C@H]1C[C@@H]2[C@H]([C@@H](O)C[C@@]3(C)[C@H]2CC[C@]3(O)C(=O)CO)[C@@]2(C)C=CC(=O)C=C12 [METHYLPREDNISOLONE],5
21,CC(=O)[C@H]1CC[C@H]2[C@@H]3C[C@H](C)C4=CC(=O)CC[C@]4(C)[C@H]3[C@@H](O)C[C@]12C [MEDRYSONE],2.65
22,CC(C)(C)NC(=O)[C@@H]1CN(Cc2cccnc2)CCN1C[C@@H](O)C[C@@H](Cc1ccccc1)C(=O)N[C@H]1c2ccccc2C[C@H]1O.O=S(=O)(O)O [INDINAVIR SULFATE],5.22
23,O=[N+]([O-])c1cccc2cn[nH]c12 [7-NITROINDAZOLE],6.38
24,Nc1nc2c(ncn2COCCO)c(=O)[nH]1 [ACYCLOVIR],4.79
25,Nc1nc(N)nc(-c2cc(Cl)ccc2Cl)n1.O=C(O)/C=C\C(=O)O [IRSOGLADINE MALEATE],0.86
26,C[C@@H]1C[C@H]2[C@@H]3C[C@H](F)C4=CC(=O)C(Cl)=C[C@]4(C)[C@@]3(F)[C@@H](O)C[C@]2(C)[C@@]1(O)C(=O)CO [HALOMETASONE],4.02
27,COc1ccc(-c2oc3c(CC=C(C)C)c(O[C@@H]4O[C@H](CO)[C@@H](O)[C@H](O)[C@H]4O)cc(O)c3c(=O)c2O[C@@H]2O[C@@H](C)[C@H](O)[C@@H](O)[C@H]2O)cc1 [ICARIIN],-5.7
28,C[C@]12C=CC(=O)C=C1CC[C@@H]1[C@@H]2C(=O)C[C@@]2(C)[C@H]1CC[C@]2(O)C(=O)CO [PREDNISONE],4.61
29,NC(CO)(CO)CO.O=C(c1ccccc1)c1ccc2n1CCC2C(=O)O (centres undefined) [KETOROLAC TROMETHAMINE],-3.99
